Source: PubChem BioAssay (Tox21)
Unmarked numbers belong to inactive results. Inconclusive results are not listed. Entries that show only a call come without a potency. Activity calls are given as the source filed them. Calls follow the shape of the dose curve; as a rule, active = well fitted curve in the direction sought with a large enough effect in the repeat runs; inconclusive = weak or mixed curves; inactive = no such curve, though single readings can be large; an effect the other way counts as inactive or inconclusive.

Assays:
[1] = qHTS RealTime-Glo MT Cell Viability Assay in HEK293 cells - 0 hour (AID 1224880); also: top concentration of the series differs between compounds; nearly all actives have a fitted effect of over 45% in size
Outline: (§1)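 Measured as luminescence from the same continuously cultured HEK293 wells at successive time points (0, 8, 16, 24, 32, 40 h) after compound addition. Reagent present from seeding; dosing at 5 h; incubation 37 C.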

[2] = A CellTox Green Cytotoxicity Assay to monitor cytotoxicity in HEK293 cells - 32 hour (AID 1224881); also: nearly all actives have a fitted effect of over 40% in size
Outline: (§2)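 Homogeneous no-lysis format: HEK293 cell suspension mixed with CellTox Green reagent, seeded, incubated 5 h at 37 C/5% CO2, then dosed by pintool with compound in DMSO.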

[3] = A CellTox Green Cytotoxicity Assay to monitor cytotoxicity in HepG2 cells - 0 hour (AID 1224882); also: nearly all actives have a fitted effect of over 35% in size
Outline: (§3)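 Fluorescent DNA-binding dye, 600 HepG2 cells/well, 5 h preincubation then compound in DMSO; same plates read at 0–40 h, 37 C.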

[4] = A CellTox Green Cytotoxicity Assay to monitor cytotoxicity in HEK293 cells - 8 hour (AID 1224884); also: nearly all actives have a fitted effect of over 35% in size
Outline: as §2

[5] = qHTS RealTime-Glo MT Cell Viability Assay in HepG2 cells - 16 hour (AID 1224885); also: nearly all actives have a fitted effect of over 50% in size
Outline: (§4)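 Cell number in HepG2 cultures estimated from NanoLuc luminescence generated by metabolic reduction of a prosubstrate by living cells. The homogeneous, nonlytic format allowed repeated reads at 0, 8, 16, 24, 32 and 40 h of compound exposure.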

[6] = A CellTox Green Cytotoxicity Assay to monitor cytotoxicity in HEK293 cells - 16 hour (AID 1224888); also: nearly all actives have a fitted effect of over 35% in size
Outline: as §2

[7] = qHTS RealTime-Glo MT Cell Viability Assay in HepG2 cells - 0 hour (AID 1224889); also: nearly all actives have a fitted effect of over 50% in size
Outline: as §4

[8] = A CellTox Green Cytotoxicity Assay to monitor cytotoxicity in HepG2 cells - 8 hour (AID 1224890); also: nearly all actives have a fitted effect of over 45% in size
Outline: as §3

[9] = qHTS assay to identify small molecule antagonists of the estrogen receptor alpha (ER-alpha) signaling pathway using the BG1 cell line in the presence of 0.1 nM 17-beta-estradiol - cell viability counter screen (AID 1259241); also: nearly all actives have a fitted effect of over 40% in size
Outline: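 Cytotoxicity counter-screen: live-cell protease activity measured by fluorescence (30 min reagent step) in the same wells. Cells were VM7Luc4E2 with endogenous ER-alpha and ERE-driven luciferase, treated 22 hr at 37C alongside 0.1 nM 17beta-estradiol final.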

[10] = qHTS assay to identify small molecule antagonists of the androgen receptor (AR) signaling pathway using the MDA cell line in the presence of 0.5 nM R1881 - cell viability counter screen (AID 1259242); also: nearly all actives have a fitted effect of over 45% in size
Outline: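 Human breast carcinoma MDA-kb2 cells, cultured without CO2, receive compounds alongside 0.5 nM (final) R1881 agonist. After 16 hr at 37C, viability is taken as live-cell protease signal.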

[11] = molecular target: Estrogen receptor (Homo sapiens) (UniProt P03372); experiment: qHTS assay to identify small molecule antagonists of the estrogen receptor alpha (ER-alpha) signaling pathway using the BG1 cell line in the presence of 0.1 nM 17-beta-estradiol (AID 1259244); also: nearly all actives have a fitted effect of over 50% in size
Outline: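 Seeding of stripped-serum-adapted VM7Luc4E2 cells, 24 h attachment, compound transfer, then 0.1 nM final 17beta-estradiol; after 22 h incubation, ONE-Glo reagent and luminescence reading.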

[12] = qHTS assay to identify small molecule HDAC inhibitors (AID 1259364); also: potency is read from the fitted curve at half-maximal effect;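 also: wild-type HCT-116 cells with endogenous class I/II HDAC activity; nearly all actives have a fitted effect of over 45% in size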
Outline: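 After a 2 hr compound incubation (37C, 5% CO2), HCT-116 cells seeded at 1,500/well the day before received HDAC-Glo reagent; signal read as luminescence after 30 min at room temperature.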

[13] = qHTS assay to identify small molecule HDAC inhibitors - cell viability counter screen (AID 1259365); also: series mostly up to about 92 µM; nearly all actives have a fitted effect of over 50% in size
Outline: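 CellTiter-Glo luminescence (30 min, room temperature) reported viability after a 2 h compound exposure at 37 C. Cells: wild-type HCT-116, 1,500 per well, seeded the night before.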

[14] = qHTS assay to identify small molecule agonists of the sonic hedgehog signaling (Shh) pathway - cell viability counter screen (AID 1259366); also: nearly all actives have a fitted effect of over 50% in size
Outline: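 Cytotoxicity counter screen: CellTiter-Fluor reagent added after 23 h compound exposure, then 1 h at 37C and fluorescence read. Cells were 3T3 Gli1-Luc, seeded 2,000 per well and dosed 4 h post-plating.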

[15] = qHTS assay to identify small molecule antagonists of the sonic hedgehog signaling (Shh) pathway - cell viability counter screen (AID 1259367); also: nearly all actives have a fitted effect of over 55% in size
Outline: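 Cytotoxicity was assessed in parallel with Shh reporter activity by measuring live-cell protease fluorescence (CellTiter-Fluor) in NIH/3T3 cells stably carrying Gli1-Luc, treated with compound under conditioned medium stimulation for 23 hr plus 1 hr reagent incubation.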

[16] = qHTS RealTime-Glo MT Cell Viability Assay in HEK293 cells - 24 hour (AID 1224886)
Outline: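 Homogeneous bioluminescent viability format in HEK293 cells (600 cells/well). Following 5 h at 37 C/5% CO2, 23 nL compound was pintooled; the signal was measured repeatedly during 40 h incubation.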

[17] = A CellTox Green Cytotoxicity Assay to monitor cytotoxicity in HepG2 cells - 32 hour (AID 1224883); also: nearly all actives have a fitted effect of over 50% in size
Outline: as §3

[18] = qHTS RealTime-Glo MT Cell Viability Assay in HEK293 cells - 8 hour (AID 1224887)
Outline: as §1

[19] = molecular target: Androgen receptor (Homo sapiens) (UniProt P10275); experiment: qHTS assay to identify small molecule antagonists of the androgen receptor (AR) signaling pathway using the MDA cell line in the presence of 0.5 nM R1881 (AID 1259243); also: nearly all actives have a fitted effect of over 50% in size
Outline: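 Cells: MDA-kb2 (MMTV-luc). Stimulus: 0.5 nM R1881. Time: 16 hr, 37C, no CO2. Detection: ONE-Glo luminescence after 30 min at RT.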

Sequence of Estrogen receptor (Homo sapiens) (P03372 whole entry, looked up): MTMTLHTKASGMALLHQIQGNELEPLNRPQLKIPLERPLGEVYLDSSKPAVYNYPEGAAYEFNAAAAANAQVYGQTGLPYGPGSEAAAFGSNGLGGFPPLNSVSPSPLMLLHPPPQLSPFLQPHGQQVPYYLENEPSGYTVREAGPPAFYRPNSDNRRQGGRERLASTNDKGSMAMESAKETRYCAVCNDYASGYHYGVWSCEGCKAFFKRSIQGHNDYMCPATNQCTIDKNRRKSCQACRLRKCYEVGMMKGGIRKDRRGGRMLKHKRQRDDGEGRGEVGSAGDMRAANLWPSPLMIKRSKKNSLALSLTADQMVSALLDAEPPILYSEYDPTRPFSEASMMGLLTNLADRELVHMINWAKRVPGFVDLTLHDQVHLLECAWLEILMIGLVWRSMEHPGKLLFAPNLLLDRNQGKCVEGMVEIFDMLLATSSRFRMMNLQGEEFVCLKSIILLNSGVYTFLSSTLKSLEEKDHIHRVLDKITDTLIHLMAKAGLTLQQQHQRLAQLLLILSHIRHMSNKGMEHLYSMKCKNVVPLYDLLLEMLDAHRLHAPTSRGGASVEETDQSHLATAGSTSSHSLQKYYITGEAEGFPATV
Sequence of Androgen receptor (Homo sapiens) (P10275 whole entry, looked up): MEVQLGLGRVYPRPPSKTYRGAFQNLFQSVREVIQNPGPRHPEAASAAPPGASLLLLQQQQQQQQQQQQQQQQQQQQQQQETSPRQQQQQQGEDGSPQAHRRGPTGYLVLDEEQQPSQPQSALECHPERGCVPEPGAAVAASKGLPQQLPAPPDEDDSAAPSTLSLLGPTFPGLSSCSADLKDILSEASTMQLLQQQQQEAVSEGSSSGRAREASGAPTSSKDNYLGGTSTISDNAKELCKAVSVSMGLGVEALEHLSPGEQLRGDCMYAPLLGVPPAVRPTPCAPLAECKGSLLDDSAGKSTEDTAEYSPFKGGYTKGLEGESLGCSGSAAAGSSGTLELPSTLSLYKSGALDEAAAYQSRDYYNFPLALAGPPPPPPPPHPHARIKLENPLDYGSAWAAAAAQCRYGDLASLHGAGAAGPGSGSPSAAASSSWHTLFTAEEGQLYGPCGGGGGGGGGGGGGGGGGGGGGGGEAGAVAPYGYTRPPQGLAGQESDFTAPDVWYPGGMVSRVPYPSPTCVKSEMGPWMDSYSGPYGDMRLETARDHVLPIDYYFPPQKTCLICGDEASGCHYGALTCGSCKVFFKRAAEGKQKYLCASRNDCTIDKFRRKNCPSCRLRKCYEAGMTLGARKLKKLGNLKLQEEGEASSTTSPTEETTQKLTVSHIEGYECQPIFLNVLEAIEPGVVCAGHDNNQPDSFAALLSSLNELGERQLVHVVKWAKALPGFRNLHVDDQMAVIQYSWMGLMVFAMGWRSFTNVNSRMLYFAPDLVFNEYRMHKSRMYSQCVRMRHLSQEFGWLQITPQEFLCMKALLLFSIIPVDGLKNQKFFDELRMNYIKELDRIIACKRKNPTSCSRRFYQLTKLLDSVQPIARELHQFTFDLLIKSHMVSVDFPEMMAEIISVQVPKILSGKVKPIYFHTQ

Row | Compound | outcome [1] | Potency [2] | Potency [3] | Potency [4] | outcome [5] | Potency [6] | Potency [7] | Potency [8] | outcome [9] | outcome [10] | outcome [11] | Potency [12] | outcome [13] | Potency [14] | outcome [15] | Potency [16] | Potency [17] | Potency [18] | Potency [19]
1 | O=[N+]([O-])c1ccc(Oc2ccc([N+](=O)[O-])cc2)cc1 | inactive | inactive | inactive | inactive | inactive | inactive | inactive | inactive | inactive | inactive | inactive | inactive | inactive | inactive | inactive | – | – | – | –
2 | CC(C)c1cccc(O)c1 | inactive | inactive | inactive | inactive | inactive | inactive | inactive | inactive | inactive | inactive | inactive | – | inactive | – | inactive | inactive | – | – | –
3 | c1ccc(CCCc2ccccn2)cc1 | inactive | – | inactive | inactive | inactive | inactive | inactive | inactive | inactive | inactive | inactive | 4.33 µM (active) | inactive | – | inactive | inactive | inactive | inactive | –
4 | Nc1ccc2cc(S(=O)(=O)O)ccc2c1 | inactive | inactive | inactive | inactive | – | inactive | inactive | inactive | inactive | inactive | inactive | inactive | inactive | inactive | inactive | inactive | – | inactive | –
5 | COc1ccc(NC(C)=O)cc1 | inactive | inactive | inactive | inactive | – | inactive | inactive | inactive | inactive | inactive | – | inactive | inactive | inactive | inactive | inactive | – | inactive | inactive
6 | COc1nc(C)nc(N)n1 | inactive | inactive | inactive | inactive | – | inactive | inactive | inactive | inactive | inactive | inactive | inactive | inactive | inactive | inactive | inactive | – | inactive | –
7 | CSc1ccc(C=O)cc1 | inactive | inactive | inactive | inactive | inactive | inactive | inactive | inactive | inactive | inactive | – | inactive | – | inactive | inactive | inactive | – | inactive | –
8 | CC/C=C\CCCCO | inactive | inactive | inactive | inactive | – | inactive | inactive | inactive | inactive | inactive | inactive | inactive | – | inactive | inactive | inactive | – | – | –
9 | Fc1ccccc1-c1ccccc1 | inactive | – | inactive | inactive | inactive | inactive | inactive | inactive | inactive | inactive | inactive | – | inactive | inactive | inactive | inactive | – | inactive | –
10 | COc1cccc(Br)c1 | inactive | inactive | – | inactive | inactive | inactive | inactive | – | inactive | inactive | inactive | inactive | inactive | inactive | inactive | inactive | – | inactive | inactive
